Test results: PubChem BioAssay (NCATS)
Inconclusive results are not listed. Values without a mark were called inactive. The source made the active and inactive calls. Calls follow the shape of the full dose curve.

Test: Primary qHTS for inhibitors of SARS-S pseudo-typed particle cell entry (AID 1479145); also: nearly all actives have a fitted effect of over 45% in size
Conditions: SARS-S pseudotyped particle cell entry, luciferase reporter; series mostly up to 57.1 µM; activity change, negative = inhibition: at the top concentration
% is scaled to controls: 0 for no effect and ±100 for the full control effect.

Compound	activity change, negative = inhibition	outcome
CN1CCN(CC(=O)N2c3ccccc3C(=O)Nc3cccnc32)CC1	-4.78% [at 5.34 µM]	–
CN[C@@H]1[C@@H](O)[C@@H](O[C@@H]2[C@H](O)[C@H](O[C@H]3OC(CN)=CC[C@H]3N)[C@@H](N)C[C@H]2N)OCC1(C)O (stereo partly specified)	-10.2%	–
COc1ccc(C(=O)c2ccccc2)c(O)c1	-31.8%	–
CCCCCCCCCCCCOCCO	-24%	–
Cc1cccc(C)c1OCC(=O)N[C@@H](Cc1ccccc1)[C@@H](O)C[C@H](Cc1ccccc1)NC(=O)[C@H](C(C)C)N1CCCNC1=O	–	inactive
C[C@]12CCC(=O)C=C1CC[C@H]1[C@@H]3CC[C@](O)(C(=O)CO)[C@@]3(C)C[C@H](O)[C@@]12F	–	inactive
NC(=O)c1cnccn1	–	inactive
CCCCCCCC/C=C/C(=O)O	–	inactive
CCO[C@H](Cc1ccc(OCCc2ccc(OS(C)(=O)=O)cc2)cc1)C(=O)O	-17.7%	–
CCCCCCCCCCCCCCCCCC(=O)OCC(O)CO (stereo unspecified)	–	inactive
NCCS(=O)(=O)O	–	inactive
O=C(O)c1cc(=O)c2c(OCC(O)COc3cccc4oc(C(=O)O)cc(=O)c34)cccc2o1	-0.807%	–
CCN(CC)CCNC(=O)c1cc(S(C)(=O)=O)ccc1OC	–	inactive
CC(=O)OCC[N+](C)(C)C	-6.05%	–
Cc1cc(O)c2c(O)c3c(O)cccc3cc2c1	–	inactive
CCCCCCCCCCCCCCCC(=O)OCCC1CCN(CCCN2c3ccccc3Sc3ccc(S(=O)(=O)N(C)C)cc32)CC1	-7.44%	–
CC(=O)Nc1ccc(OC(=O)c2ccccc2OC(C)=O)cc1	-19.4%	–
CCCCCCCN(CC)CCCC(O)c1ccc(NS(C)(=O)=O)cc1 (stereo unspecified)	–	inactive
CCCCC(CC)COC(=O)c1ccccc1O (stereo unspecified)	-22%	–

Compound	activity change, negative = inhibition	outcome
CNC(=O)c1c(I)c(NC(C)=O)c(I)c(C(=O)O)c1I	–	inactive
O=P(O)(O)C(O)(Cn1ccnc1)P(=O)(O)O	-28.9%	–
CCOC(=O)/C=C(C)/C=C/C=C(C)/C=C/c1c(C)cc(OC)c(C)c1C	4.14%	–
O=C(COCCOCCOCC(=O)Nc1c(I)cc(I)c(C(=O)O)c1I)Nc1c(I)cc(I)c(C(=O)O)c1I	-1.3%	–
C[C@H](CS)C(=O)N1CCC[C@H]1C(=O)O	-5.54%	–
O=C(c1ccccc1)c1ccccc1	-19.7%	–
COc1cnc(NS(=O)(=O)c2ccc(N)cc2)nc1	-6.65%	–
Nc1ccc(S(=O)(=O)NC(=O)c2ccccc2)cc1	-0.783%	–
NCCNCCNCCNCCN	–	inactive [at 11.4 µM]
CC(=O)NS(=O)(=O)c1ccc(N)cc1	-5.61%	–
CCCCOC(=O)c1ccc(O)cc1	-5.45%	–
CC(CCc1ccccc1)NCC(O)c1ccc(O)c(C(N)=O)c1 (stereo unspecified)	-37.7%	–
CO[C@@]1(NC(=O)C2SC(=C(C(N)=O)C(=O)O)S2)C(=O)N2C(C(=O)O)=C(CSc3nnnn3C)CS[C@@H]21 (stereo partly specified)	-31.2%	–
NC[C@H]1O[C@H](O[C@H]2[C@H](O[C@@H]3O[C@H](CO)[C@@H](O)[C@H]3O)C(O)[C@H](N)C[C@@H]2N)[C@H](N)[C@@H](O)[C@@H]1O (stereo partly specified)	–	inactive [at 11.4 µM]
CCC[C@@]1(CCc2ccccc2)CC(O)=C([C@H](CC)c2cccc(NS(=O)(=O)c3ccc(C(F)(F)F)cn3)c2)C(=O)O1	-52.2%	–
NC(=O)c1ccc([N+](=O)[O-])cc1Cl	-34.1%	–
CCCC(=O)OCOC(=O)C1=C(C)NC(C)=C(C(=O)OC)C1c1cccc(Cl)c1Cl (stereo unspecified)	–	inactive
NC(N)=Nc1nc(CSCC/C(N)=N/S(N)(=O)=O)cs1	–	inactive
O=C(O)[C@H](O)c1ccccc1	1.93%	–

Test: Primary qHTS for Huh7 cytotoxicity: counterscreen for inhibitors of MERS-S pseudotyped particle cell entry (AID 1479147)
Conditions: cell viability read-out; series mostly up to 57.1 µM; activity change, negative = cytotoxicity: at the top concentration

Compound	activity change, negative = cytotoxicity	outcome
CN1CCN(CC(=O)N2c3ccccc3C(=O)Nc3cccnc32)CC1	1.37% [at 5.34 µM]	–
CN[C@@H]1[C@@H](O)[C@@H](O[C@@H]2[C@H](O)[C@H](O[C@H]3OC(CN)=CC[C@H]3N)[C@@H](N)C[C@H]2N)OCC1(C)O (stereo partly specified)	–	inactive
COc1ccc(C(=O)c2ccccc2)c(O)c1	–	inactive
CCCCCCCCCCCCOCCO	–	inactive
Cc1cccc(C)c1OCC(=O)N[C@@H](Cc1ccccc1)[C@@H](O)C[C@H](Cc1ccccc1)NC(=O)[C@H](C(C)C)N1CCCNC1=O	–	inactive
C[C@]12CCC(=O)C=C1CC[C@H]1[C@@H]3CC[C@](O)(C(=O)CO)[C@@]3(C)C[C@H](O)[C@@]12F	–	inactive
NC(=O)c1cnccn1	–	inactive
CCCCCCCC/C=C/C(=O)O	–	inactive
CCO[C@H](Cc1ccc(OCCc2ccc(OS(C)(=O)=O)cc2)cc1)C(=O)O	0.0548%	–
CCCCCCCCCCCCCCCCCC(=O)OCC(O)CO (stereo unspecified)	–	inactive
NCCS(=O)(=O)O	–	inactive
O=C(O)c1cc(=O)c2c(OCC(O)COc3cccc4oc(C(=O)O)cc(=O)c34)cccc2o1	–	inactive
CCN(CC)CCNC(=O)c1cc(S(C)(=O)=O)ccc1OC	–	inactive
CC(=O)OCC[N+](C)(C)C	–	inactive
Cc1cc(O)c2c(O)c3c(O)cccc3cc2c1	–	inactive
CCCCCCCCCCCCCCCC(=O)OCCC1CCN(CCCN2c3ccccc3Sc3ccc(S(=O)(=O)N(C)C)cc32)CC1	–	inactive
CC(=O)Nc1ccc(OC(=O)c2ccccc2OC(C)=O)cc1	–	inactive
CCCCCCCN(CC)CCCC(O)c1ccc(NS(C)(=O)=O)cc1 (stereo unspecified)	–	inactive
CCCCC(CC)COC(=O)c1ccccc1O (stereo unspecified)	–	inactive

Compound	activity change, negative = cytotoxicity	outcome
CNC(=O)c1c(I)c(NC(C)=O)c(I)c(C(=O)O)c1I	–	inactive
O=P(O)(O)C(O)(Cn1ccnc1)P(=O)(O)O	–	inactive
CCOC(=O)/C=C(C)/C=C/C=C(C)/C=C/c1c(C)cc(OC)c(C)c1C	–	inactive
O=C(COCCOCCOCC(=O)Nc1c(I)cc(I)c(C(=O)O)c1I)Nc1c(I)cc(I)c(C(=O)O)c1I	–	inactive
C[C@H](CS)C(=O)N1CCC[C@H]1C(=O)O	0.521%	–
O=C(c1ccccc1)c1ccccc1	1.86%	–
COc1cnc(NS(=O)(=O)c2ccc(N)cc2)nc1	–	inactive
Nc1ccc(S(=O)(=O)NC(=O)c2ccccc2)cc1	–	inactive
NCCNCCNCCNCCN	–	inactive [at 11.4 µM]
CC(=O)NS(=O)(=O)c1ccc(N)cc1	-10.6%	–
CCCCOC(=O)c1ccc(O)cc1	-2.59%	–
CC(CCc1ccccc1)NCC(O)c1ccc(O)c(C(N)=O)c1 (stereo unspecified)	–	inactive
CO[C@@]1(NC(=O)C2SC(=C(C(N)=O)C(=O)O)S2)C(=O)N2C(C(=O)O)=C(CSc3nnnn3C)CS[C@@H]21 (stereo partly specified)	–	inactive
NC[C@H]1O[C@H](O[C@H]2[C@H](O[C@@H]3O[C@H](CO)[C@@H](O)[C@H]3O)C(O)[C@H](N)C[C@@H]2N)[C@H](N)[C@@H](O)[C@@H]1O (stereo partly specified)	–	inactive [at 11.4 µM]
CCC[C@@]1(CCc2ccccc2)CC(O)=C([C@H](CC)c2cccc(NS(=O)(=O)c3ccc(C(F)(F)F)cn3)c2)C(=O)O1	–	inactive
NC(=O)c1ccc([N+](=O)[O-])cc1Cl	–	inactive
CCCC(=O)OCOC(=O)C1=C(C)NC(C)=C(C(=O)OC)C1c1cccc(Cl)c1Cl (stereo unspecified)	–	inactive
NC(N)=Nc1nc(CSCC/C(N)=N/S(N)(=O)=O)cs1	–	inactive
O=C(O)[C@H](O)c1ccccc1	–	inactive
